{
  "source": "ChEMBL document CHEMBL5606460",
  "about": "“ASAP - DENV-2 NS2B-NS3 protease fluorescence single point” (2024)",
  "biological_target": "Genome polyprotein (dengue virus type 2) (UniProt P29990)",
  "note": "Screen size: about 2,000 compounds; about 110 (5.5%) showed an effect of 50% or more. Many of the other results were omitted from the sample, so strong results are more common in it than they were.",
  "data": [
    {"smiles": "N[C@@H]1CCCC[C@H]1C(=O)Nc1cccc2cccnc12", "values": [
      {"measurement": "inhibition", "setting": "Thailand/16681/1984, Concentration 49.95 uM, Number of replicates 2.0, Standard deviation 3.2838754106489776 %", "result": -8.7, "unit": "%"},
      {"measurement": "inhibition", "setting": "Thailand/16681/1984, Concentration 99.9 uM, Number of replicates 2.0, Standard deviation 3.148144351005342 %", "result": -7.2, "unit": "%"}
    ]},
    {"smiles": "O=C(Nc1cccc2cccnc12)C1CCNCC1", "values": [
      {"measurement": "inhibition", "setting": "Thailand/16681/1984, Concentration 49.95 uM, Number of replicates 2.0, Standard deviation 0.4211783883506398 %", "result": -0.871, "unit": "%"},
      {"measurement": "inhibition", "setting": "Thailand/16681/1984, Concentration 99.9 uM, Number of replicates 2.0, Standard deviation 1.2273405052219766 %", "result": 51.5, "unit": "%"}
    ]},
    {"smiles": "Nc1nccc2cc(Br)ccc12", "values": [
      {"measurement": "inhibition", "setting": "Thailand/16681/1984, Concentration 49.95 uM, Number of replicates 2.0, Standard deviation 5.1898726049351325 %", "result": -2.94, "unit": "%"},
      {"measurement": "inhibition", "setting": "Thailand/16681/1984, Concentration 99.9 uM, Number of replicates 2.0, Standard deviation 6.552121336877266 %", "result": -2.95, "unit": "%"}
    ]},
    {"smiles": "COc1ccc(Cl)c2sc(NC(=O)c3ccccc3NS(=O)(=O)c3ccc(Cl)cc3)nc12", "values": [
      {"measurement": "inhibition", "setting": "Thailand/16681/1984, Concentration 198.0 uM, Number of replicates 2.0, Standard deviation 9.166560145189157 %", "result": 8.28, "unit": "%"}
    ]},
    {"smiles": "CC(C)Nc1nc2ccc(C(=O)Nc3nnc4cccnn34)cc2[nH]1", "values": [
      {"measurement": "inhibition", "setting": "Thailand/16681/1984, Concentration 49.5 uM, Number of replicates 2.0, Standard deviation 0.47864102228875616 %", "result": -2.54, "unit": "%"},
      {"measurement": "inhibition", "setting": "Thailand/16681/1984, Concentration 99.01 uM, Number of replicates 2.0, Standard deviation 0.9476878624230379 %", "result": -0.35, "unit": "%"},
      {"measurement": "inhibition", "setting": "Thailand/16681/1984, Concentration 198.0 uM, Number of replicates 2.0, Standard deviation 0.5058242222917364 %", "result": 4.68, "unit": "%"}
    ]},
    {"smiles": "Cc1cc(CO)c2cccc(Cc3ccccc3NC(=O)Cc3c(C)c4c(=O)[nH]n(C)c4[nH]c3=O)c2n1", "values": [
      {"measurement": "inhibition", "setting": "Thailand/16681/1984, Concentration 49.95 uM, Number of replicates 2.0, Standard deviation 2.5458058686723866 %", "result": 22.5, "unit": "%"},
      {"measurement": "inhibition", "setting": "Thailand/16681/1984, Concentration 99.9 uM, Number of replicates 2.0, Standard deviation 1.6741240734205003 %", "result": 45.5, "unit": "%"}
    ]},
    {"smiles": "Cc1cc(CO)c2cccc(NCC3CCNCC3)c2n1", "values": [
      {"measurement": "inhibition", "setting": "Thailand/16681/1984, Concentration 49.95 uM, Number of replicates 2.0, Standard deviation 0.8313641199663653 %", "result": -6.22, "unit": "%"},
      {"measurement": "inhibition", "setting": "Thailand/16681/1984, Concentration 99.9 uM, Number of replicates 2.0, Standard deviation 1.3048073716258033 %", "result": 0.772, "unit": "%"}
    ]},
    {"smiles": "Cc1cc(CO)c2cccc(NC(=O)C[C@H]3CCCN3)c2n1", "values": [
      {"measurement": "inhibition", "setting": "Thailand/16681/1984, Concentration 49.95 uM, Number of replicates 2.0, Standard deviation 1.87682580099837 %", "result": 7.72, "unit": "%"},
      {"measurement": "inhibition", "setting": "Thailand/16681/1984, Concentration 99.9 uM, Number of replicates 2.0, Standard deviation 2.520000533440925 %", "result": 13.9, "unit": "%"}
    ]},
    {"smiles": "Cc1cc(CO)c2cccc(Cc3cccc(NC(=O)C[C@H]4CCCN4)c3)c2n1", "values": [
      {"measurement": "inhibition", "setting": "Thailand/16681/1984, Concentration 49.95 uM, Number of replicates 2.0, Standard deviation 0.1263380443971036 %", "result": -4.58, "unit": "%"},
      {"measurement": "inhibition", "setting": "Thailand/16681/1984, Concentration 99.9 uM, Number of replicates 2.0, Standard deviation 0.8674748654209231 %", "result": -4.17, "unit": "%"}
    ]},
    {"smiles": "Cc1cc(CO)c2cccc(Cc3ccccc3NC(=O)CCC3CCNCC3)c2n1", "values": [
      {"measurement": "inhibition", "setting": "Thailand/16681/1984, Concentration 49.95 uM, Number of replicates 2.0, Standard deviation 0.7055143046624119 %", "result": -4.33, "unit": "%"},
      {"measurement": "inhibition", "setting": "Thailand/16681/1984, Concentration 99.9 uM, Number of replicates 2.0, Standard deviation 1.236554143481246 %", "result": 6.21, "unit": "%"}
    ]},
    {"smiles": "Cc1cc(CO)c2cccc(NC(=O)CC3CNC3)c2n1", "values": [
      {"measurement": "inhibition", "setting": "Thailand/16681/1984, Concentration 49.95 uM, Number of replicates 2.0, Standard deviation 1.3762045228616064 %", "result": 7.76, "unit": "%"},
      {"measurement": "inhibition", "setting": "Thailand/16681/1984, Concentration 99.9 uM, Number of replicates 2.0, Standard deviation 1.6376626661863318 %", "result": 14.8, "unit": "%"}
    ]},
    {"smiles": "Cc1cc(CO)c2cccc(Cc3cccc(NC(=O)CCC4CCNCC4)c3)c2n1", "values": [
      {"measurement": "inhibition", "setting": "Thailand/16681/1984, Concentration 49.95 uM, Number of replicates 2.0, Standard deviation 1.9905342893580933 %", "result": 36.1, "unit": "%"},
      {"measurement": "inhibition", "setting": "Thailand/16681/1984, Concentration 99.9 uM, Number of replicates 2.0, Standard deviation 0.13016565259146895 %", "result": 90.2, "unit": "%"}
    ]},
    {"smiles": "Cc1cc(CO)c2cccc(Cc3cccc(NC(=O)CNC4CC4)c3)c2n1", "values": [
      {"measurement": "inhibition", "setting": "Thailand/16681/1984, Concentration 49.95 uM, Number of replicates 2.0, Standard deviation 1.5245757174015988 %", "result": 0.182, "unit": "%"},
      {"measurement": "inhibition", "setting": "Thailand/16681/1984, Concentration 99.9 uM, Number of replicates 2.0, Standard deviation 1.8285218036822166 %", "result": 7.46, "unit": "%"}
    ]},
    {"smiles": "Cc1cc(CO)c2cccc(NC(=O)CCC3CCNCC3)c2n1", "values": [
      {"measurement": "inhibition", "setting": "Thailand/16681/1984, Concentration 49.95 uM, Number of replicates 2.0, Standard deviation 0.01891415691253689 %", "result": 99.7, "unit": "%"},
      {"measurement": "inhibition", "setting": "Thailand/16681/1984, Concentration 99.9 uM, Number of replicates 2.0, Standard deviation 0.03175377284289565 %", "result": 99.6, "unit": "%"}
    ]},
    {"smiles": "Cc1cc(CO)c2cccc(NC(=O)CC3CCNCC3)c2n1", "values": [
      {"measurement": "inhibition", "setting": "Thailand/16681/1984, Concentration 49.95 uM, Number of replicates 2.0, Standard deviation 2.142909982415651 %", "result": 8.3, "unit": "%"},
      {"measurement": "inhibition", "setting": "Thailand/16681/1984, Concentration 99.9 uM, Number of replicates 2.0, Standard deviation 0.2007188026491294 %", "result": 53.9, "unit": "%"}
    ]},
    {"smiles": "Cc1cc(CO)c2cccc(NC(=O)Cc3c(C)c4c(=O)[nH]n(C)c4[nH]c3=O)c2n1", "values": [
      {"measurement": "inhibition", "setting": "Thailand/16681/1984, Concentration 49.95 uM, Number of replicates 2.0, Standard deviation 1.6565788461475972 %", "result": 17.7, "unit": "%"},
      {"measurement": "inhibition", "setting": "Thailand/16681/1984, Concentration 99.9 uM, Number of replicates 2.0, Standard deviation 1.9416844060600267 %", "result": 32.2, "unit": "%"}
    ]},
    {"smiles": "Cc1cc(CO)c2cccc(Cc3cccc(NC(=O)Cc4c(C)c5c(=O)[nH]n(C)c5[nH]c4=O)c3)c2n1", "values": [
      {"measurement": "inhibition", "setting": "Thailand/16681/1984, Concentration 49.95 uM, Number of replicates 2.0, Standard deviation 0.9721935995806666 %", "result": 38.4, "unit": "%"},
      {"measurement": "inhibition", "setting": "Thailand/16681/1984, Concentration 99.9 uM, Number of replicates 2.0, Standard deviation 1.6660426680996274 %", "result": 65.6, "unit": "%"}
    ]},
    {"smiles": "Cc1cc(N)c2cccc(Br)c2n1", "values": [
      {"measurement": "inhibition", "setting": "Thailand/16681/1984, Concentration 49.95 uM, Number of replicates 2.0, Standard deviation 5.849609152234285 %", "result": -8.02, "unit": "%"},
      {"measurement": "inhibition", "setting": "Thailand/16681/1984, Concentration 99.9 uM, Number of replicates 2.0, Standard deviation 5.75747614138947 %", "result": -7.97, "unit": "%"}
    ]},
    {"smiles": "Cc1cc(CO)c2cccc(Cc3ccccc3NC(=O)Cc3c[nH]c4ccccc34)c2n1", "values": [
      {"measurement": "inhibition", "setting": "Thailand/16681/1984, Concentration 49.95 uM, Number of replicates 2.0, Standard deviation 1.1797806526631314 %", "result": 5.6, "unit": "%"},
      {"measurement": "inhibition", "setting": "Thailand/16681/1984, Concentration 99.9 uM, Number of replicates 2.0, Standard deviation 0.9471475819719768 %", "result": 13.1, "unit": "%"}
    ]},
    {"smiles": "CNC(=O)c1cc(Cl)ccc1NS(=O)(=O)c1cc(Cl)cc(C(=O)NC)c1OC", "values": [
      {"measurement": "inhibition", "setting": "Thailand/16681/1984, Concentration 49.5 uM, Number of replicates 2.0, Standard deviation 3.5107220562143744 %", "result": -1.24, "unit": "%"},
      {"measurement": "inhibition", "setting": "Thailand/16681/1984, Concentration 99.01 uM, Number of replicates 2.0, Standard deviation 4.644293157051252 %", "result": 1.93, "unit": "%"},
      {"measurement": "inhibition", "setting": "Thailand/16681/1984, Concentration 198.0 uM, Number of replicates 2.0, Standard deviation 3.3165321375743706 %", "result": 8.2, "unit": "%"}
    ]},
    {"smiles": "O=Cc1ccc(N2CCC(C(=O)Nc3ccc(F)cc3C(F)(F)F)CC2)cc1", "values": [
      {"measurement": "inhibition", "setting": "Thailand/16681/1984, Concentration 25.0 uM, Number of replicates 1.0", "result": 12.5, "unit": "%"}
    ]},
    {"smiles": "O=C(O)c1cnn(C2CCN(C(=O)c3ccnc4[nH]cnc34)CC2)c1", "values": [
      {"measurement": "inhibition", "setting": "Thailand/16681/1984, Concentration 49.5 uM, Number of replicates 2.0, Standard deviation 1.214191700010942 %", "result": -2.48, "unit": "%"},
      {"measurement": "inhibition", "setting": "Thailand/16681/1984, Concentration 99.01 uM, Number of replicates 2.0, Standard deviation 1.7130868961137902 %", "result": -2.88, "unit": "%"},
      {"measurement": "inhibition", "setting": "Thailand/16681/1984, Concentration 198.0 uM, Number of replicates 2.0, Standard deviation 1.3863533153956358 %", "result": -2.86, "unit": "%"}
    ]}
  ]
}
